Test results: PubChem BioAssay (NCATS)
Results filed as inconclusive are left out. Activity calls are given as the source filed them. Calls follow the shape of the dose curve; as a rule, active = well fitted inhibition curve with a large enough effect; inconclusive = small, poorly fitted or top-dose-only effect; inactive = flat fitted curve, though single readings scatter.

Experiment: P-glycoprotein substrates identified in KB-8-5-11 adenocarcinoma cell line, qHTS therapeutic library screen (AID 1346987); also: nearly all actives have a fitted effect of over 65% in size
Conditions: KB-8-5-11 (P-gp overexpressing) viability, CellTiter-Glo, 72 h; series mostly up to 44.5 µM; activity change, negative = cytotoxicity: at the top concentration
Outline: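 KB-8-5-11, a colchicine-selected P-gp-overexpressing KB-3-1 subline, was grown without colchicine for the assay. Cells were seeded at 500 cells/well, dosed in concentration-response and incubated 72 h at 37 degree C, 5% CO2. Viability was read by CellTiter-Glo luminescence.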
% is scaled to controls: 0 for no effect and ±100 for the full control effect; potency is read from the fitted curve at half-maximal effect.

Row | Compound | Potency | outcome | activity change, negative = cytotoxicity
1 | N[C@H](C(=O)O)[C@@H]1CC(Cl)=NO1 | 4.11 µM (active) |  | 
2 | C[C@@H]1CCC2[C@@H](C)[C@@H](O)O[C@@H]3O[C@@]4(C)CC[C@@H]1[C@@]23OO4 (stereo partly drawn) | 10.3 µM (active) |  | 
3 | COC(=O)C1=CO[C@@H](O[C@@H]2O[C@H](CO[C@@H]3O[C@H](COC(=O)/C=C/c4ccc(O)cc4)[C@@H](O)[C@H](O)[C@H]3O)[C@@H](O)[C@H](O)[C@H]2O)[C@@H]2C(CO)=CC[C@H]12 |  | inactive [at 17.3 µM] | 
4 | COc1cc(C[C@H]2COC(=O)[C@@H]2Cc2ccc(O)c(OC)c2)ccc1O |  | inactive | 
5 | COc1cc(/C=C/C(=O)OC[C@H]2O[C@H](O[C@]3(CO)O[C@H](CO)[C@@H](O)[C@@H]3O)[C@H](O)[C@@H](O)[C@@H]2O)cc(OC)c1O |  |  | 3.72% [at 17.3 µM] (inactive)
6 | O=C(O)CCC(=O)C(=O)O |  |  | 7.84% (inactive)
7 | CC[C@H]1OC(=O)[C@H](C)[C@@H](OC2C[C@@](C)(OC)[C@@H](O)[C@H](C)O2)[C@H](C)[C@@H](OC2O[C@H](C)C[C@H](NC)[C@H]2O)[C@](C)(O)C[C@@H](C)CN(C)[C@H](C)[C@@H](O)[C@]1(C)O (stereo partly drawn) |  |  | 2.19% (inactive)
8 | Nc1nonc1C(=Nc1ccc(F)c(Cl)c1)NO |  | inactive | 
9 | NS(=O)(=O)NCCNc1nonc1C(=Nc1ccc(F)c(Br)c1)NO | inactive |  | 
10 | CCc1cc2c(=O)c(-c3nc4ccccc4s3)coc2c(CN2CCCCC2)c1O |  |  | -4.09% [at 17.3 µM] (inactive)
11 | O=S(=O)(NC1CCNCC1)c1cc(S(=O)(=O)c2ccccc2)ccc1C(F)(F)F |  | inactive | 
12 | OCCO[C@@H]1[C@@H](O)[C@H](O)[C@@H](CO)O[C@@H]1O |  |  | 6.25% (inactive)
13 | CC(C)C1(O[C@@H]2O[C@H](CO)[C@@H](O)[C@H](O)[C@H]2O)CC=C(CO)CC1 (stereo partly drawn) |  |  | -0.646% (inactive)
14 | COCCCNCC1COc2ccccc2O1 (stereo not drawn) |  | inactive | 
15 | CC(=O)O[C@@H]1[C@H](O[C@@H]2O[C@H](CO)[C@@H](O)[C@H](O)[C@H]2O)[C@@H](O[C@@H]2O[C@@H](C)[C@H](O)[C@@H](O[C@@H]3O[C@H](CO)[C@@H](O)[C@H](O)[C@H]3O)[C@H]2O)[C@H](OC(=O)C23CCC4(C)C(=CCC5C6(C)CC(O)C(O[C@@H]7O[C@H](C(=O)O)[C@@H](O)[C@H](O)[C@H]7O)C(C)(C(=O)O)C6CCC54C)C2CC(C)(C)CC3O)O[C@@H]1C (stereo partly drawn) |  | inactive [at 9.29 µM] | 
16 | CC(=O)OCC(=O)[C@@]1(O)CC[C@H]2[C@@H]3C[C@H](C)C4=CC(=O)C=C[C@]4(C)[C@H]3[C@@H](O)C[C@@]21C |  |  | -7.82% (inactive)
17 | CC(=O)N1CCN(NC(=O)c2ccc(F)cc2)CC1 |  | inactive | 
18 | COc1cc([C@@H]2c3cc4c(cc3[C@@H](O[C@@H]3O[C@@H]5CO[C@@H](C)O[C@H]5[C@H](O)[C@H]3O)[C@H]3COC(=O)[C@H]23)OCO4)cc(OC)c1O |  |  | -20.2% (inactive)
19 | C#Cc1cnc2[nH]c(=O)n(C(CC)CC)c2n1 |  |  | 1.76% (inactive)
20 | CC1(C)S[C@@H]2[C@H](NC(=O)Cc3ccccc3)C(=O)N2[C@H]1C(=O)O |  |  | 8.28% (inactive)
21 | C[C@H](CCC(=O)O)[C@H]1CC[C@H]2[C@@H]3[C@H](O)C[C@@H]4C[C@H](O)CC[C@]4(C)[C@H]3CC[C@]12C |  |  | 1.78% [at 17.3 µM] (inactive)
22 | C=C1CCC2C(C)(C(=O)O)CC(O)CC2(C)C1CC/C(C)=C/C(=O)O (stereo not drawn) |  |  | 6.48% (inactive)
23 | C[C@@H]1C(=O)O[C@H]2CC34[C@H]5C[C@@H](C(C)(C)C)C36[C@@H](OC(=O)[C@@H]6O)OC4(C(=O)O5)[C@]21O (stereo partly drawn) |  |  | 5.91% (inactive)
24 | CC1CCC(=O)CC(O)C(O)CC(=O)O1 (stereo not drawn) |  |  | 7.38% (inactive)
25 | Cc1ccccc1 |  |  | 2.08% (inactive)
26 | CC1=CC[C@]2(C(=O)O[C@@H]3O[C@H](CO[C@@H]4O[C@H](CO)[C@@H](O[C@@H]5O[C@@H](C)[C@H](O)[C@@H](O)[C@H]5O)[C@H](O)[C@H]4O)[C@@H](O)[C@H](O)[C@H]3O)CC[C@]3(C)C(CCC4[C@@]5(C)C[C@@H](O)[C@H](O)[C@@](C)(CO)C5CC[C@]43C)C2C1C (stereo partly drawn) |  |  | 8.32% [at 9.29 µM] (inactive)
27 | CO[C@H]1C=CO[C@@]2(C)Oc3c(C)c(O)c4c(O)c(c5c(nc6cc(C)ccn65)c4c3C2=O)NC(=O)/C(C)=C\C=C[C@H](C)[C@H](O)[C@@H](C)[C@@H](O)[C@@H](C)[C@H](OC(C)=O)[C@@H]1C |  |  | -12% (inactive)
28 | C=C[C@H]1[C@H](O[C@@H]2O[C@H](CO)[C@@H](O)[C@H](O)[C@H]2O)OC=C(C(=O)OC)[C@H]1C[C@@H]1N[C@H](C(=O)O)Cc2c1[nH]c1ccccc21 |  |  | -2.55% [at 17.3 µM] (inactive)
